# In PubChem BioAssay AID2501 (Southern Research Specialized Biocontainment Screening …, 2010):
# In all, about 2,200 compounds went through this assay and about 1,200 (55%) were called active. No cut-off is given here; in the data, nearly all actives have IC50 up to about 92 µM. The set was probably picked from earlier hits. Some of the results follow.
# Assay: counter assay for TAg ATPase ADP read-out – biochemical, ADP-Hunter, fluorescence, counter-screen (AID 2501);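 note: purified T antigen ATPase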
# Details: series mostly up to 100 µM
row,SMILES,IC50
1,O=C(NCc1cccnc1)C(=O)Nc1cc2c3c(c1)CC(=O)N3CCC2,inactive
2,Oc1ccc(/C=N/n2c(COc3ccccc3)n[nH]c2=S)cc1O,9.32 µM (active)
3,COc1cc(C(c2c(C)[nH][nH]c2=O)c2c(C)[nH][nH]c2=O)ccc1OC(C)C,69 µM (active)
4,CCC(C)NC(=O)CC(c1ccccc1)c1cc(C)ccc1O (stereo unspecified),inactive
5,COc1ccc(C2CC(=O)N3CN(c4ccc(C)c(Cl)c4)CSC3=C2C#N)cc1 (stereo unspecified),inactive
6,O=C(c1cccc(F)c1)N1CCC(N2CCOCC2)CC1,inactive
7,COc1cc(C#CC#CCN2CCCCC2)ccc1O,5.76 µM (active)
8,COC/C=C/C1=CC2=CC(=O)C(C)(OC(=O)c3ccco3)C(=O)C2=CO1 (stereo unspecified),2.83 µM (active)
9,COc1cc(/C=C2\SC(N)=NC2=O)ccc1O,4.85 µM (active)
10,Cc1nc(C)c(-c2csc(Nc3ccc(N)cc3)n2)s1,7.48 µM (active)
11,Cc1ccc(S(=O)(=O)N2CCCOC2CNC(=O)C(=O)NCCc2c[nH]c3ccccc23)cc1 (stereo unspecified),inactive
12,COc1cccc(/C=N/n2c(-c3cc(C)[nH]n3)n[nH]c2=S)c1O,13.2 µM (active)
13,O=C(Nc1ccc(O)cc1)C1CC=CCC1 (stereo unspecified),6.87 µM (active)
14,CCOC(=O)c1c(C)n(C)c2ccc(OCC(O)CN(CC)CC)cc12 (stereo unspecified),inactive
15,O=C(Nc1cccc2c1CCCC2)c1ccccc1Cl,inactive
16,O=c1c2cc(N3CCOCC3)ccc2[nH]c(=S)n1Cc1ccco1,inactive
17,N#C/C(=C\c1ccc(O)c(O)c1)C(=O)Nc1ccccc1,12.6 µM (active)
18,COc1cc(/C=N\NC(=O)C2CC3C=CC2C3)ccc1O (stereo unspecified),7.58 µM (active)
19,Cc1ccc(C)c(S(=O)(=O)Nc2ccc(O)cc2)c1,6.11 µM (active)
20,O=C(NCCO)Nc1ccc2nc(-c3ccco3)c(-c3ccco3)nc2c1,inactive
21,Oc1ccc(NCc2cccs2)cc1,4.39 µM (active)
22,Cc1ccc(S(=O)(=O)CCSC(=N)N)cc1,inactive

row,SMILES,IC50
1,CC1C=CCC2C(=O)N(c3cc(Cl)ccc3O)C(=O)C12 (stereo unspecified),inactive
2,O=C(O)[C@H]1CCCC[C@H]1C(=O)Nc1ccc(Nc2ccccc2)cc1,3.86 µM (active)
3,C=CCn1c(=S)[nH]c2scc(-c3ccco3)c2c1=O,26.9 µM (active)
4,NS(=O)(=O)c1ccc(N/N=C/c2ccc[nH]2)c([N+](=O)[O-])c1,14.6 µM (active)
5,CCOC(=O)N1[C@@H]2C=C(C)[C@@H]2[C@@H]2[C@@H](C)C(=O)N21,inactive
6,COc1cc(/C=C2/C(=O)ON=C2c2ccccc2)ccc1O,14.4 µM (active)
7,CCOC(=O)c1cnc(Nc2nc3ccccc3o2)nc1CSC(=S)N1CCCCC1,inactive
8,Cc1cc(C)n(CCc2nc(-c3ccco3)cs2)n1,inactive
9,COc1cc(/C=N/NC(=O)c2ccccc2O)ccc1OC(=O)CC1SC(=O)NC1=O (stereo unspecified),33.4 µM (active)
10,Cc1nc2ccc(NC(=O)c3cc([N+](=O)[O-])cc([N+](=O)[O-])c3Cl)cc2s1,inactive
11,O=C(O)/C=C/c1ccc(O)c(O)c1,6.76 µM (active)
12,COc1cc(/C=N/NC(=O)c2nnn(-c3nonc3N)c2-c2cccs2)ccc1O,3.94 µM (active)
13,c1coc(-c2nnc(-c3ccco3)nn2)c1,inactive
14,O=C1CCCC(O)=C1N=Nc1ccc(C(=O)O)cc1,inactive
15,COc1cccc(NC(=S)Nc2ccc(O)cc2)c1,1.13 µM (active)
16,O=C(CC(Sc1ccc(Br)cc1)C(=O)O)c1ccc(Br)cc1 (stereo unspecified),inactive
17,Cc1cccc(N=C2NC(=O)/C(=C/C=C/c3ccco3)S2)c1,inactive
18,COc1cc(C(=O)Nc2ccc(N(C)C)cc2)cc(OC)c1OC,5.06 µM (active)
19,Oc1ccc(CCNc2c3ccccc3nc3ccccc23)cc1O,6.72 µM (active)
20,CCOC(=O)C1=C(O)/C(=C/c2cccc(OC)c2O)N=C1C,7.3 µM (active)
21,COc1cc(/C=N/NC(=O)c2cccc([N+](=O)[O-])c2)ccc1O,2.38 µM (active)
22,CC(=O)Nc1ccc(N2CCCCC2)cc1,12.1 µM (active)

row,SMILES,IC50
1,Cc1ccc(S(=O)(=O)N2CCN(CC(=O)N/N=C\c3ccc(O)c(O)c3)CC2)cc1,3.2 µM (active)
2,O=C(NC1CCCC1)C(c1ccc(F)cc1)N(Cc1ccc(F)cc1)C(=O)c1ccn[nH]1 (stereo unspecified),inactive
3,O=C(O)c1ccc(-n2nc(-c3ccccc3)c3ccccc3c2=O)cc1,inactive
4,Oc1ccc2[nH]ccc2c1,2.23 µM (active)
5,CCc1ccc(OCc2nnc(SCC(=O)Nc3cccc(C(=O)N4CCOCC4)c3)o2)cc1,inactive
6,COc1cc(/C=N/N2C(=O)C3C4C=CC(CC4)C3C2=O)ccc1O (stereo unspecified),5.67 µM (active)
7,O=C(CN1CCN(c2ccc(O)cc2)CC1)Nc1ccc2c(c1)OCCO2,6.55 µM (active)
8,COc1ccc(-c2cc(=O)oc3c(O)c(O)ccc23)cc1,8.96 µM (active)
9,COc1cc(C=C(C(C)=O)C(C)=O)ccc1O,3.76 µM (active)
10,Cc1nc(N)sc1N=Nc1c(C)n(C)n(-c2ccccc2)c1=O,10.3 µM (active)
11,CN1CCc2cccc3c2C1Cc1ccc(O)c(O)c1-3 (stereo unspecified),inactive
12,CCN(C(=O)CN1CCN(c2ccc(O)cc2)CC1)c1c(N)n(Cc2ccccc2)c(=O)[nH]c1=O,4.79 µM (active)
13,CN1CCC/C1=C/C=C1\SC(=S)NC1=O,7.5 µM (active)
14,CC(C)Nc1nc(Cl)nc(Nc2ccccc2)n1,inactive
15,CCOC(=O)c1c(NC(=O)/C=C/C(=O)O)sc(C)c1-c1ccc(Cl)cc1,inactive
16,CCOC(=O)c1c(NC(=O)/C=C/C(=O)O)sc(C)c1-c1ccc(C(C)(C)C)cc1,inactive
17,CCCCCCC1CCC(C(=O)N2CCOCC2)CC1 (stereo unspecified),inactive
18,CCCc1cc(C(N)=O)c(NC(=O)c2ccoc2C)s1,inactive
19,COc1cc(/C=C2/C(=O)NN(c3cccc(C)c3)C2=O)ccc1OC(=O)c1ccco1,27.4 µM (active)
20,Cc1cccc(/C=N/n2c(-c3ccncc3)n[nH]c2=S)c1,88.6 µM (active)
21,COc1cc(/C=N/NC(=O)CCc2c(C)n[nH]c2C)ccc1O,4.69 µM (active)
22,Cc1nc(SCC(=O)N2CCOCC2)c2ccsc2n1,inactive
